# Bioassay records: PubChem, National Center for Advancing Translational Sciences (NCATS)
# SW480 rerep: A quantitative high throughput screen for small molecules that induce DNA re-replication in SW480 colon adenocarcinoma cells | SW480 DNA re-replication, Hoechst DNA content imaging, 48 h | Potency, µM (doses to about 46.1 µM), for the others: top-dose re-replication activation, actives largely listed as activators | 340,000 tested, 1.8% active; also: % of control where 0% means no effect; nearly all actives have a fitted effect of over 55% in size
#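 Per well, 250 cells were exposed to pinned compound for 48 hr. Nuclear DNA was visualised with Hoechst (40 min, 37 C) and total object intensity recorded by fluorescence scanning.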
# HT1080 IDH1KD tx: qHTS for induction of synthetic lethality in tumor cells producing 2HG: qHTS for the HT-1080-IDH1KD cell line; HT-1080 IDH1 knockdown viability, ATP luminescence, 48 h; Potency, µM (highest dose often 46.1 µM), without a hit: at the top dose activity, negative = toxicity, hits mostly cytotoxic; 360,000 tested, 2% active;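 also: 0% = DMSO wells and -100% = cell-free medium wells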
#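 % activity derives from luminescence (CellTiter-Glo), normalised to DMSO and no-cell wells. HT-1080-IDH1KD cells, 750/well, had 48 h compound exposure at 37 °C.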
# MCF10A rereplic: A quantitative high throughput screen for small molecules that induce DNA re-replication in MCF 10a normal breast cells; 350,000 tested, 2.9% active; Potency, µM (top dose mostly 46.1 µM), for inactives: top-dose activity, positive = re-replication, usual class: activators; MCF 10A DNA re-replication, Hoechst nuclear intensity, 48 h; also: % of control where 0% means no effect; nearly all actives have a fitted effect of over 50% in size
# KB-V1 cytotox: qHTS assay for MDR1-selective chemotherapeutics: Primary screen using the drug-selected MDR subline cells KB-V1; KB-V1 MDR cells viability, CellTiter-Glo, 72 h; Potency, µM (doses to about 46.1 µM), hits mostly cytotoxic; 400,000 tested, 3.4% active; also: % is scaled to controls: 0 for no effect and ±100 for the full control effect; nearly all actives have a fitted effect of over 60% in size
#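 Readout: CellTiter-Glo luminescence, 10 min after addition. Cells: KB-V1 MDR subline, 72 h at 37 degrees C with compound. Analysis: corrected, normalized data fitted to concentration-effect curves.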
# KB-3-1 tox: qHTS assay for MDR1-selective chemotherapeutics: Primary screen using the parental adenocarcinoma cell KB-3-1; KB-3-1 viability, CellTiter-Glo ATP luminescence, 72 h; Potency, µM (highest dose often 46.1 µM), most hits filed as cytotoxic; 400,000 tested, 1.4% active; also: % is scaled to controls: 0 for no effect and ±100 for the full control effect; nearly all actives have a fitted effect of over 60% in size
#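 Cells are dispensed, compounds pinned in, plates held at 37 °C for 72 h, then CellTiter-Glo is added and luminescence read after 10 minutes. Cell line: parental KB-3-1 in phenol-red-free DMEM, 10% FBS.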
# HT1080NT lethal: qHTS for induction of synthetic lethality in tumor cells producing 2HG: qHTS for the HT-1080-NT fibrosarcoma cell line; 360,000 tested, 1.6% active; HT-1080-NT fibrosarcoma viability, CellTiter-Glo ATP luminescence, 48 h; Potency, µM (titrated, usually from 46.1 µM), without a hit: at the highest dose activity, negative = less viability, hits mostly cytotoxic;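 also: NT is the 2HG producing partner of a matched IDH1 knockdown line; 0% = DMSO-treated cells and -100% = media-only wells without cells; nearly all actives have a fitted effect of over 55% in size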
#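 Luminescent CellTiter-Glo readout after 48 hours of compound exposure at 37 degrees C defined viability of HT-1080-NT cells. Activity was normalized to DMSO wells and cell-free media wells; concentration-response curves were fitted and assigned curve classes.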
# Active calls of the source: *; i = inactive; ? = inconclusive; . = no result given; [ ] = remark or other dose. Only some compounds are listed: those with a hit (about 8% of all), similar ones and a draw of the others. Calls follow the shape of the dose curve; as a rule, active = well fitted curve in the direction sought with a large enough effect; inconclusive = small, poorly fitted or top-dose-only effect, or another doubt; inactive = no such curve, though single readings can be large; an effect the other way counts as inactive or inconclusive. Potency is read from the fitted curve at half-maximal effect.
SMILES,SW480 rerep,HT1080 IDH1KD tx,MCF10A rereplic,KB-V1 cytotox,KB-3-1 tox,HT1080NT lethal
c1ccc(C(c2ccccc2)c2cccnc2)cc1,5%,-20%,7%,i,i,0%
Cc1ccc(C)c(OCC(=O)N2CCN(Cc3ccc4c(c3)OCO4)CC2)c1,-2%,-7%,10%,?,i,-25%
CCCCCc1nc2ccccc2c(=O)n1-c1ccccc1[N+](=O)[O-],2%,3%,12%,i,i,-14%
Cc1cccn2c(=O)c3cc(C(=O)N4CCC5(CC4)OCCO5)n(C)c3nc12,7.3µM*,13µM*,2.6µM*,3.7µM*,3.3µM*,16µM*
O=C(/C=C/c1ccc(F)cc1)NNC(=O)CCN1CCN(Cc2ccccc2)CC1,?,-22%,10µM*,i,?,0%
CC(=O)O[C@@H]1CC[C@]2(C)C3CC[C@@]4(C)C(C[C@@H](O)[C@@H]4O)C3[C@@H](OC(C)=O)C[C@H]2C1 (some centres undefined),4%,-8%,-11%,i,i,-11%
Cc1ccccc1-n1c(-c2ccoc2)nc2ccccc2c1=O,-4%,12%,0%,i,i,5%
CCCCCC(=O)N[C@@H](c1ccccc1)[C@@H](O)C(=O)O[C@H]1C[C@@]2(O)[C@@H](OC(=O)c3ccccc3)C3[C@](C)(C(=O)[C@H](O)C(=C1C)C2(C)C)[C@@H](OC1OCC(O)C(O)C1O)C[C@H]1OC[C@@]31OC(C)=O (some centres undefined),3.7µM*,1.8µM*,?,i,0.21µM*,2.6µM*
CCOC(=O)c1c(/N=C/c2c(O)n(-c3cccc(C)c3)c(=O)[nH]c2=O)sc2c1CCCC2,?,7%,?,i,i,10%
CC(=O)[C@H]1CCC2C3CC[C@H]4C[C@@H](O)CC[C@]4(C)C3CC[C@@]21C (some centres undefined),14%,-2%,5%,?,i,-5%
O=C(c1ccccc1)C1NC1c1ccccc1 (centres undefined),-1%,0%,-4%,i,i,8%
C[C@]12CCC3C(CCC4=C(Cl)C(=O)CC[C@@]43C)C1CCC2O (some centres undefined),-10%,.,19%,.,.,.
C/C=C(\C)C(=O)N[C@@H](c1ccccc1)[C@@H](O)C(=O)O[C@H]1C[C@@]2(O)[C@@H](OC(=O)c3ccccc3)C3[C@](C)(C(=O)[C@H](O)C(=C1C)C2(C)C)[C@@H](O)C[C@H]1OC[C@@]31OC(C)=O (some centres undefined),8.2µM*,0.0058µM*,?,i,?,0.041µM*
CN1CCN(CC#CCOc2ccc(Cl)cc2)CC1,-6%,3%,9%,i,i,-1%
CC1C(OC(=O)CCC(=O)NC(C)(C)CO)O[C@H]2OC3(C)CC[C@H]4[C@H](C)CCC1C24OO3 (some centres undefined),?,10µM*,30%,13µM*,10µM*,?
CCOC(=O)[C@]12Cc3cc(C)ccc3[C@H]1N(CCC(=O)OC)C(=O)c1cc(OC)ccc12,.,18µM*,.,21µM*,18µM*,23µM*
CCCCCn1c(=O)c(C(=O)NCCc2ccccc2)c(O)c2ccccc21,3%,3%,23µM*,?,?,5%
O=c1c2ccccc2c(C=Nc2ccc(O)cc2)c(O)n1Cc1ccccc1,21µM*,-2%,?,?,i,2%
CCCOC(=O)c1c(N)n(Cc2cccs2)c2nc3ccccc3nc12,?,-24%,21µM*,i,i,-15%
CC(=O)c1cn(Cc2ccc(C#N)cc2)c2ccccc12,7.3µM*,-3%,9%,i,i,0%
CCCn1c(C)c(C(=O)c2cccc3ccccc23)c2ccccc21,20%,?,?,?,?,?
c1ccc(CCN2CCOCC2)cc1,.,.,.,i,i,.
CCN(CC)C(=O)c1ccc(NC(=O)COC(=O)c2ccc(Cl)s2)cc1,-23%,7%,7%,i,i,16%
CN(C)C1(CNC(=O)Cc2ccccc2F)CCCCC1,-2%,-10%,3%,i,i,-1%
Cc1ccc(C)c(NC(=O)CCNC(=O)N2C[C@H]3C[C@@H](C2)c2cccc(=O)n2C3)c1,-1%,5%,?,i,i,1%
SMILES,SW480 rerep,HT1080 IDH1KD tx,MCF10A rereplic,KB-V1 cytotox,KB-3-1 tox,HT1080NT lethal
O=C1CN=C(c2cccs2)c2c(sc3c2CCCC3)N1,21µM*,10µM*,13µM*,?,?,11µM*
COc1ccc(CN2Cc3cnnn3-c3ccccc3C2C#N)cc1 (centres undefined),?,6.5µM*,3.3µM*,?,i,8.2µM*
O=C1CN=C(c2ccc[nH]2)c2cc(Cl)ccc2N1,?,-11%,0%,i,i,-4%
CC(=O)O[C@@]12CO[C@@H]1C[C@H](OC1OCC(O)C(O)C1O)[C@@]1(C)C(=O)[C@H](O)C3=C(C)[C@@H](OC(=O)[C@H](O)[C@@H](NC(=O)c4ccccc4)c4ccccc4)C[C@@](O)([C@@H](OC(=O)c4ccccc4)C12)C3(C)C (some centres undefined),5.8µM*,5.8µM*,0.58µM*,i,1µM*,3.3µM*
CC1OC(OC2C(O)CC(OC3C(O)CC(OC4CCC5(C)C(CCC6C5CCC5(C)C(C7=CC(=O)OC7)C(O)CC65O)C4)OC3C)OC2C)CC(O)C1O (centres undefined),1.8µM*,0.58µM*,?,?,0.18µM*,1µM*
OC(CN1CCC(c2c[nH]c3ccccc23)CC1)C(F)(F)F (centres undefined),-8%,10%,14%,i,i,-4%
O=C(NN=Cc1ccc(N(CCCl)CCCl)cc1)c1cc(=O)[nH]c(=O)[nH]1,7.3µM*,-12%,?,i,i,-9%
CC12CCC(=O)C=C1CCC1C2CCC2(C)C(O)CCC12 (centres undefined),1%,-3%,11%,4.1µM*,?,5%
S=C(NCCc1ccccc1)N1Cc2cc(N3CCCCC3)ccc2-n2nncc2C1,.,-7%,.,?,i,-4%
NC(N)=Nc1ccc2[nH]c3c(c2c1)C[C@@]1(O)[C@H]2Cc4ccc(O)c5c4[C@@]1(CCN2CC1CC1)[C@H]3O5,?,16µM*,?,i,?,15µM*
CCCCn1c(N)c(N(CCOC)C(=O)CN2CC=C(c3ccccc3)CC2)c(=O)[nH]c1=O,4%,15%,1%,i,i,11%
Cc1c(NS(=O)(=O)c2ccccc2)ccc([N+](=O)[O-])c1Cl,3%,?,21µM*,?,?,2.9µM*
CN(C)C(CNC(=O)Cc1ccc(Br)cc1)c1ccccc1 (centres undefined),-8%,-12%,2%,?,i,-4%
COc1ccc(-c2nc3ccc(Br)cn3c2CC(=O)N2CCCC2)cc1OC,.,4%,.,i,i,18%
c1ccc(-c2ccc(C(c3ccccc3)n3ccnc3)cc2)cc1 (centres undefined),?,?,10µM*,?,i,?
C/C=C(\C)C(=O)N[C@@H](c1ccccc1)[C@@H](O)C(=O)O[C@H]1C[C@@]2(O)[C@@H](OC(=O)c3ccccc3)C3[C@](C)(C(=O)[C@H](OC(C)=O)C(=C1C)C2(C)C)[C@@H](O)C[C@H]1OC[C@@]31OC(C)=O (some centres undefined),1.2µM*,?,0.29µM*,i,?,?
